Source: PubChem BioAssay AID1159580 (chemical genetic matrix, 2015)
“And” between values parts separate entries of the source, which are not always exact repeats. Equal entries are not always repeated. Among all 5,500 compounds or so, about 2,000 (36%) were called active. Inconclusive results (about 18%) are left out. No stated cut-off is given here; in the data, active means normalized growth mostly below about 0.91 (no sharp cut-off); inconclusive means no clear call, values can overlap the other calls; inactive means mostly above about 0.92. Some of the results follow.

Test: chemical genetic growth profiling, strain panel (AID 1159580);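 further: tested at 20 µM; growth read once vehicle control cultures reached saturation at 30 °C; 1 = growth at the plate median or of vehicle wells; lower values mean less growth of the strain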
Details: growth OD

Measured: normalized growth

CC(=O)O[C@@H]1CC[C@@]2(C)C(C[C@@H](OC(C)=O)[C@@]3(C)C4=CC(=O)O[C@@H](c5ccoc5)[C@]4(C)CCC23)C1(C)C (stereo partly drawn)
inactive: S. cerevisiae deletion strains, locus YBR021W, strain FUR4, hits give low values 1.01 | S. cerevisiae deletion strains, locus YBR229C, strain ROT2, hits give low values 1.01 | S. cerevisiae deletion strains, locus YCL029C, strain bik1, hits give low values 0.99 | S. cerevisiae deletion strains, locus YDL035C, strain GPR1, hits give low values 1.03 | S. cerevisiae deletion strains, locus YDL074C, strain BRE1, hits give low values 1 | S. cerevisiae deletion strains, locus YDL101C, strain DUN1, hits give low values 1.01 | S. cerevisiae deletion strains, locus YDL134C, strain PPH21, hits give low values 1.01 | S. cerevisiae deletion strains, locus YDL185W, strain tfp1, hits give low values 0.996 | S. cerevisiae deletion strains, locus YDL192W, strain arf1, hits give low values 1 | S. cerevisiae deletion strains, locus YDR101C, strain arx1, hits give low values 1 | S. cerevisiae deletion strains, locus YDR162C, strain NBP2, hits give low values 1.02 | S. cerevisiae deletion strains, locus YDR318W, strain mcm21, hits give low values 1 | S. cerevisiae deletion strains, locus YDR388W, hits give low values 1 | S. cerevisiae deletion strains, locus YDR502C, strain sam2, hits give low values 0.983 | S. cerevisiae deletion strains, locus YEL061C, strain CIN8, hits give low values 1.02 | S. cerevisiae deletion strains, locus YER110C, hits give low values 1 | S. cerevisiae deletion strains, locus YER155C, strain BEM2, hits give low values 1.02 | S. cerevisiae deletion strains, locus YER167W, strain BCK2, hits give low values 1.02 | S. cerevisiae deletion strains, locus YGL078C, strain dbp3, hits give low values 0.994 | S. cerevisiae deletion strains, locus YGL086W, strain mad1, hits give low values 1.02 | S. cerevisiae deletion strains, locus YGL248W, strain PDE1, hits give low values 0.999 | S. cerevisiae deletion strains, locus YGR135W, strain pre9, hits give low values 0.973 | S. cerevisiae deletion strains, locus YGR252W, strain gcn5, hits give low values 0.918 | S. cerevisiae deletion strains, locus YHR030C, strain SLT2, hits give low values 0.962 | S. cerevisiae deletion strains, locus YHR079C, strain IRE1 (second series), hits give low values 1 | S. cerevisiae deletion strains, locus YHR079C, strain IRE1, hits give low values 0.998 | S. cerevisiae deletion strains, locus YHR094C, strain hxt1, hits give low values 0.998 | S. cerevisiae deletion strains, locus YHR129C, strain ARP1, hits give low values 1.02 | S. cerevisiae deletion strains, locus YHR200W, strain rpn10, hits give low values 0.976 | S. cerevisiae deletion strains, locus YIL066C, strain RNR3, hits give low values 1.03 | S. cerevisiae deletion strains, locus YIL073C, strain SPO22, hits give low values 0.996 | S. cerevisiae deletion strains, locus YIL125W, strain kgd1, hits give low values 1 | S. cerevisiae deletion strains, locus YIR030C, strain dcg1, hits give low values 1 | S. cerevisiae deletion strains, locus YJL095W, strain BCK1, hits give low values 0.986 and 0.998 | S. cerevisiae deletion strains, locus YJL134W, strain LCB3, hits give low values 1.02 | S. cerevisiae deletion strains, locus YJL168C, strain set2, hits give low values 1 | S. cerevisiae deletion strains, locus YJL187C, strain SWE1 (second series), hits give low values 1 | S. cerevisiae deletion strains, locus YJR066W, strain TOR1, hits give low values 0.918 | S. cerevisiae deletion strains, locus YKL009W, strain mrt4, hits give low values 1.05 | S. cerevisiae deletion strains, locus YKL068W, hits give low values 1 | S. cerevisiae deletion strains, locus YKL085W, strain MDH1 (second series), hits give low values 1.03 | S. cerevisiae deletion strains, locus YKL085W, strain MDH1, hits give low values 1.03 | S. cerevisiae deletion strains, locus YKL190W, strain CNB1, hits give low values 1.02 | S. cerevisiae deletion strains, locus YKR001C, strain vps1, hits give low values 0.998 | S. cerevisiae deletion strains, locus YLR039C, strain RIC1, hits give low values 1.04 | S. cerevisiae deletion strains, locus YLR058C, strain SHM2, hits give low values 1.01 | S. cerevisiae deletion strains, locus YLR102C, strain apc9, hits give low values 0.998 | S. cerevisiae deletion strains, locus YLR113W, strain HOG1, hits give low values 0.981 | S. cerevisiae deletion strains, locus YLR268W, strain sec22, hits give low values 0.99 | S. cerevisiae deletion strains, locus YLR371W, strain rom2, hits give low values 1.01 | S. cerevisiae deletion strains, locus YLR418C, strain cdc73, hits give low values 0.909 | S. cerevisiae deletion strains, locus YML016C, strain PPZ1, hits give low values 1.02 | S. cerevisiae deletion strains, locus YML032C, strain rad52, hits give low values 1 | S. cerevisiae deletion strains, locus YML124C, strain tub3, hits give low values 0.999 | S. cerevisiae deletion strains, locus YMR078C, strain ctf18, hits give low values 1.01 | S. cerevisiae deletion strains, locus YMR223W, strain ubp8, hits give low values 0.988 | S. cerevisiae deletion strains, locus YMR307W, strain GAS1, hits give low values 0.953 | S. cerevisiae deletion strains, locus YNL067W, strain RPL9B, hits give low values 1 | S. cerevisiae deletion strains, locus YNL183C, strain NPR1, hits give low values 0.931 | S. cerevisiae deletion strains, locus YNL233W, strain BNI4, hits give low values 0.993 | S. cerevisiae deletion strains, locus YNL250W, strain rad50, hits give low values 0.992 | S. cerevisiae deletion strains, locus YNL271C, strain bni1, hits give low values 1 | S. cerevisiae deletion strains, locus YNL298W, strain CLA4, hits give low values 0.989 | S. cerevisiae deletion strains, locus YNL307C, strain MCK1, hits give low values 0.993 | S. cerevisiae deletion strains, locus YNR052C, strain pop2, hits give low values 0.993 | S. cerevisiae deletion strains, locus YOL006C, strain TOP1, hits give low values 0.986 | S. cerevisiae deletion strains, locus YOL012C, strain htz1 0.707 | S. cerevisiae deletion strains, locus YOL147C, strain pex11, hits give low values 1 | S. cerevisiae deletion strains, locus YOR061W, strain CKA2, hits give low values 1.02 | S. cerevisiae deletion strains, locus YOR069W, strain VPS5, hits give low values 1.02 | S. cerevisiae deletion strains, locus YOR136W, strain idh2, hits give low values 0.996 | S. cerevisiae deletion strains, locus YOR144C, strain elg1, hits give low values 1.01 | S. cerevisiae deletion strains, locus YOR184W, strain ser1, hits give low values 1.01 | S. cerevisiae deletion strains, locus YOR231W, strain MKK1, hits give low values 0.999 | S. cerevisiae deletion strains, locus YOR316C, strain cot1, hits give low values 0.999 | S. cerevisiae deletion strains, locus YPL055C, strain LGE1, hits give low values 0.997 | S. cerevisiae deletion strains, locus YPL256C, strain CLN2, hits give low values 0.973 | S. cerevisiae deletion strains, locus YPR119W, strain clb2, hits give low values 1 | S. cerevisiae deletion strains, locus YPR141C, strain kar3, hits give low values 0.993 | S. cerevisiae deletion strains, locus YPR163C, strain tif3, hits give low values 0.988 | S. cerevisiae deletion strains, locus YPR167C, strain met16, hits give low values 0.995 | S. cerevisiae deletion strains, strain wtn01, hits give low values 0.986 | S. cerevisiae strains, strain wild type, hits give low values 1.02
